Screening data deposited in PubChem by National Center for Advancing Translational Sciences (NCATS).
Sampled rows, rich in hits. Any-hit rate of the full collection: about 10%.
NPR1 antag – human Npr1 receptor antagonism; P16066; HEK293 hNpr1 GloSensor cGMP, ANP-stimulated luminescence; Potency, µM (highest dose often 46.3 µM), most hits filed as inhibitors; actives 1.6% (n = 76,000); AID 1347048; calls by dose curve; further: nearly all actives have a fitted effect of over 60% in size
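HEK293 cells stably expressing human Npr1 and cGMP GloSensor pGS-40F, loaded 2 h with 2% GloSensor reagent, given compound 30 min at room temperature. Luminescence read before and 20 min after 0.1 nM hNppA.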
GPT2 inhibitor – inhibitors of human GPT2 alanine aminotransferase; Recombinant GPT2, coupled pyruvate oxidase/HRP Amplex Red fluorescence; actives 0.25% (n = 100,000); Potency, µM (series often up to 57.7 µM), actives largely listed as inhibitors; Q8TD30; further: nearly all actives have a fitted effect of over 60% in size
Target sequence (Q8TD30 whole entry, looked up): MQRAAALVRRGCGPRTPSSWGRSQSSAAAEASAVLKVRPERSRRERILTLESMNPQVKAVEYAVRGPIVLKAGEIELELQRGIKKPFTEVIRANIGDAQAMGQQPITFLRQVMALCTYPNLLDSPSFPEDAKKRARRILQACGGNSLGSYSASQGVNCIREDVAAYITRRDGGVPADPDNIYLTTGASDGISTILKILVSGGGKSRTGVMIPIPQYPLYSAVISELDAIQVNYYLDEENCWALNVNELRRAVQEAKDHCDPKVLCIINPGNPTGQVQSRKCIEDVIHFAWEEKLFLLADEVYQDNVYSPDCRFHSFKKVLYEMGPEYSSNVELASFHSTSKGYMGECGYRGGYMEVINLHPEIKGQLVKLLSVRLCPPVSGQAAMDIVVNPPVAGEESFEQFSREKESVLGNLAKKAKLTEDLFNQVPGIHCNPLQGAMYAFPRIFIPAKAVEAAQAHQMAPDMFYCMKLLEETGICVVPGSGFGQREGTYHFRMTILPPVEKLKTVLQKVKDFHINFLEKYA
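Fluorescence of coupled pyruvate oxidase/HRP/Amplex Red system (50uM Amplex, 30 min, dark) reports pyruvate formed by GPT2. Enzyme reaction: 10ng/uL GPT2, 2mM L-alanine, 250uM a-KG, 30 min room temperature, pH 7.5; 50uM AOA control.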
HEK293 tox – HEK 293 cell cytotoxicity. HEK 293 viability, ATP luminescence (CellTiter-Glo), 48-72 h. Potency, µM (series often up to 115 µM), usual class: inhibitors. actives 6.6% (n = 94,000). AID 1345083; further: nearly all actives have a fitted effect of over 60% in size
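HEK 293 seeded at 250 cells/well receive compound via pintool. After 48 or 72 hr at 37 degree Celsius, 5% CO2 and 95% humidity, CellTiter-Glo is dispensed and luminescence read following 10 min at room temperature.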
Luciferase inh – Photinus pyralis luciferase inhibition | P08659 | purified P. pyralis luciferase, luminescence, biochemical | Potency, µM (series often up to 115 µM), hits mostly inhibitors | actives 2.5% (n = 76,000) | AID 1347043; further: nearly all actives have a fitted effect of over 65% in size
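Luminescence read by CCD imager after adding enzyme (10nM final) to wells holding compound, titrated in qHTS. Substrates 10uM each D-luciferin and ATP; buffer 50mM Tris acetate pH 7.5, 10mM Mg acetate, Tween-20, BSA.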
NIH3T3 tox – cytotoxic compounds in NIH 3T3 cells; NIH 3T3 viability, CellTiter-Glo ATP luminescence, 48-72 h; actives 4.3% (n = 94,000); Potency, µM (titrated, usually from 96.7 µM), most hits filed as inhibitors; further: nearly all actives have a fitted effect of over 55% in size
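First NIH 3T3 cells are plated at 400 cells/well; next compound is pinned in; then plates incubate 48 or 72 hr at 37 °C; finally CellTiter-Glo is added and luminescence read after 10 min.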
Npr1 antag conf – hNpr1 antagonism, confirmation assay. shares compounds with NPR1 antag. HEK293 hNpr1 cGMP GloSensor luminescence, ANP-stimulated. Potency, µM (top dose mostly 57.6 µM), most hits filed as inhibitors. actives 76% (n = 1,400). AID 1347044; calls by dose curve; further: nearly all actives have a fitted effect of over 70% in size
Npr2 selectivity – hNpr2 antagonism, selectivity versus Npr1. Potency, µM (highest dose often 57.6 µM), hits mostly inhibitors. actives 67% (n = 1,400). HEK293 hNpr2 GloSensor cGMP luminescence, CNP-stimulated. shares compounds with NPR1 antag; calls by dose curve; further: nearly all actives have a fitted effect of over 70% in size
FLuc counter – inhibits firefly luciferase, false Npr1 antagonist flag. shares compounds with NPR1 antag. purified FLuc enzyme, luminescence, Km substrate. Potency, µM (highest dose often 57.6 µM), hits mostly inhibitors. actives 0.7% (n = 1,400). AID 1347047
GloSensor ctrl – control cell line activity, Npr1 antagonist counter-screen; shares compounds with NPR1 antag; HEK293 GloSensor cGMP, SNP-stimulated, luminescence; Potency, µM (series often up to 57.6 µM), hits mostly inhibitors; actives 69% (n = 1,400); AID 1347051; calls by dose curve; further: nearly all actives have a fitted effect of over 70% in size
Each line names hits and unclear results; the compound was inactive in the other large screens (follow-up assays come after a bar, where shown). Unless noted, the call rests on the fitted dose curve; in most records, active means well fitted curve in the direction sought with a large enough effect; inconclusive means small, poorly fitted or top-dose-only effect, or another doubt; inactive means no such curve, though single readings can be large; an effect the other way counts as inactive or inconclusive.

CC1Oc2ccc(NC(=O)Cc3ccccc3)cc2CN(Cc2ccc(Cl)cc2)C1=O (centres undefined)	NPR1 antag 11µM, HEK293 tox inconclusive, NIH3T3 tox inconclusive | Npr1 antag conf 22µM | Npr2 selectivity 19µM | FLuc counter inactive | GloSensor ctrl 17µM
COc1ccc(CNC2(Cc3cc(-c4ccccc4)on3)COC2)cc1	none
CC1(COc2cccnc2)COc2ccc(C(=O)N3CCN(c4ccccn4)CC3)cc2N1 (centres undefined)	NPR1 antag 6.3µM, HEK293 tox inconclusive, NIH3T3 tox inconclusive | Npr1 antag conf 6.9µM | Npr2 selectivity 7.7µM | FLuc counter inactive | GloSensor ctrl 5.4µM
CC(C)c1noc(-c2cn(C3CCN(C(=O)c4ccc(F)cc4Cl)C3)nn2)n1 (centres undefined)	NPR1 antag inconclusive, HEK293 tox inconclusive, NIH3T3 tox inconclusive | Npr1 antag conf 15µM | Npr2 selectivity 15µM | FLuc counter inactive | GloSensor ctrl 14µM
O=Cc1ccc(-c2cc(C(F)(F)F)ccc2Cl)cc1	none (no result: NPR1 antag, Luciferase inh)
COc1cccc(CN2CCN(c3nc4c(s3)c(C)nn4C)CC2=O)c1	NPR1 antag inconclusive, HEK293 tox inconclusive, NIH3T3 tox inconclusive | Npr1 antag conf inconclusive | Npr2 selectivity inconclusive | FLuc counter inactive | GloSensor ctrl inconclusive
CN(C)C(=O)N1CCCC(C(=O)NCc2nc(C3CCCCC3)no2)C1 (centres undefined)	HEK293 tox inconclusive
CCN1CCN(CC(O)COc2cccc(CNCCc3cccc(C)n3)c2)CC1 (centres undefined)	HEK293 tox inconclusive
Nc1nc(C2CC(O)C2)cc(N2CCC(Cc3ccc(F)cc3)CC2)n1 (centres undefined)	NPR1 antag 11.2µM, HEK293 tox inconclusive, NIH3T3 tox 15.8µM | Npr1 antag conf 19.3µM | Npr2 selectivity 19.3µM | FLuc counter inactive | GloSensor ctrl 12.2µM
COc1ccc(C2Cn3nnc(-c4nc(-c5cccc(Br)c5)no4)c3CO2)cc1 (centres undefined)	none
Cc1ccc(NC(=O)CCC2CCN(S(=O)(=O)c3ccccc3C)CC2)cc1F	NPR1 antag inconclusive, NIH3T3 tox inconclusive | Npr1 antag conf inconclusive | Npr2 selectivity inconclusive | FLuc counter inactive | GloSensor ctrl inconclusive
COc1ccc(CN2C[C@@H](F)[C@@H](OCc3nc4ccc(C(F)(F)F)cc4[nH]3)C2)cn1	NPR1 antag 32µM, GPT2 inhibitor inconclusive, HEK293 tox inconclusive, NIH3T3 tox inconclusive | Npr1 antag conf 28µM | Npr2 selectivity 31µM | FLuc counter inactive | GloSensor ctrl inconclusive
N#Cc1cccc(CN2CCOC[C@H]2c2ncc(-c3ccc(Cl)s3)[nH]2)c1	NPR1 antag 28.2µM, GPT2 inhibitor inconclusive, HEK293 tox inconclusive, NIH3T3 tox inconclusive | Npr1 antag conf 39.6µM | Npr2 selectivity inconclusive | FLuc counter inactive | GloSensor ctrl inconclusive
COc1ccc(C(=O)Nc2ccc([C@H]3OCC(=O)N(C(C)C)[C@@H]3CO)cc2)cc1OC	none
O[C@@H]1C[C@@H](c2nc(-c3cnccn3)no2)N(Cc2cccs2)C1	none
Cc1nc(CN2C(=O)OC3(CCN(Cc4c[nH]c5ccccc45)CC3)C2(C)c2ccccc2)cs1 (centres undefined)	HEK293 tox inconclusive, NIH3T3 tox 20µM | Npr1 antag conf inconclusive | Npr2 selectivity inconclusive | FLuc counter inactive | GloSensor ctrl inactive
O=[S+]([O-])(c1cccc(C(F)(F)F)c1)N1CCN(c2ccnc3ccnn23)CC1	HEK293 tox inconclusive, NIH3T3 tox inconclusive (no result: NPR1 antag, Luciferase inh)
COc1ccc(CCC(=O)N2CCC[C@H]2c2nc(-c3ccccc3Cl)no2)cc1	NPR1 antag 13µM, HEK293 tox inconclusive, NIH3T3 tox inconclusive | Npr1 antag conf 24µM | Npr2 selectivity inconclusive | FLuc counter inactive | GloSensor ctrl 27µM
